According to PubChem BioAssay (Tox21):
Records with an inconclusive call do not appear. Activity calls are given as the source filed them. Unless noted, calls come from the whole dose curve.

What was measured:
[1] = Nuclear factor erythroid 2-related factor 2/antioxidant responsive element (Nrf2/ARE) small molecule agonists: qHTS cell viability counter screen in human keratinocytes (AID 1919968; active = well fitted curve in the direction sought with a large enough effect in the repeat runs; an effect the other way counts as inactive or inconclusive; note: nearly all actives have a fitted effect of over 55% in size)
Outline: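 KeratinoSens HaCaT cells, 1,500/well, preincubated 5 h, then exposed to compounds in DMSO for 23 h at 37 C/5% CO2. Viability read as CellTiter-Fluor fluorescence after 1 h, in the same wells as the ARE-luciferase read.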

[2] = Nuclear factor erythroid 2-related factor 2/antioxidant responsive element (Nrf2/ARE) small molecule agonists: luciferase reporter gene qHTS assay in human keratinocytes (AID 1919969); note: nearly all actives have a fitted effect of over 35% in size
[3] = molecular target: Gonadotropin-releasing hormone receptor (Homo sapiens) (UniProt P30968); assay: Human gonadotropin-releasing hormone receptor (GnRHR) small molecule agonists, calcium flux assay in GnRHR-HEK293 cells (AID 1920063); note: nearly all actives have a fitted effect of over 35% in size
Outline: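 HEK293 cells stably expressing human GnRHR were dye-loaded for 1 h at 37 C. Compound was added in agonist mode and fluorescence (Ex/Em 480/540) recorded kinetically for 3 min. Fifteen concentrations, triplicates.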

[4] = molecular target: KiSS-1 receptor (Homo sapiens) (UniProt Q969F8); assay: Human kisspeptin (KISS1R) small molecule agonists, calcium flux assay in KISS1R-HEK293 cells (AID 1920064; active = well fitted curve in the direction sought with a large enough effect in the repeat runs; an effect the other way counts as inactive or inconclusive)
Outline: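 HEK293 cells stably expressing human KISS1R were loaded with calcium dye for 1 h at 37 C, then given compound; fluorescence (Ex/Em 480/540) was read kinetically for 3 min. Fifteen concentrations, triplicate.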

[5] = G protein-coupled receptor (GPCR) small molecule agonists, calcium flux assay: HEK293 wild type cell line counter screen (AID 1920065)
Outline: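 Wild-type HEK293 cells plated 18 h, loaded with calcium dye 1 h at 37 C, then compounds added in agonist mode (ATP as positive control). Kinetic fluorescence Ex/Em 480/540 recorded 3 min at 1 sec intervals; 15 concentrations, triplicate.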

[6] = p53 small molecule agonists, cell-based qHTS assay with human liver microsomes (AID 1963577)
Outline: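 p53RE-bla reporter cells were pre-incubated 5 h at 37 C, then treated with compounds plus human liver microsomes (0.5 mg/mL final) and NADPH (0.5 mg/mL final) for 16 h at 37 C. Beta-lactamase activity was read by LiveBLAzer fluorescence after 2 h at room temperature.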

[7] = p53 small molecule agonists, cell-based qHTS assay with rat liver microsomes (AID 1963578)
Outline: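 p53RE-bla cells were exposed to compounds together with rat liver microsomes (0.5 mg/mL final) and NADPH (0.5 mg/mL final) for 16 h at 37 C, then read by LiveBLAzer beta-lactamase fluorescence after 2 h at room temperature.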

[8] = p53 small molecule agonists, cell-based qHTS assay with rat liver microsomes: qHTS cell viability counter screen (AID 1963580); note: nearly all actives have a fitted effect of over 45% in size
Outline: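 Viability is assessed in parallel with the p53 reporter read: HCT-116 p53RE-bla cells receive compounds plus rat microsomes and NADPH (0.5 mg/mL final apiece), incubate 16 h at 37 C, and then CellTiter-Glo luminescence is recorded.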

[9] = p53 small molecule agonists, cell-based qHTS assay: qHTS cell viability counter screen (AID 1963581); note: nearly all actives have a fitted effect of over 45% in size
Outline: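 p53RE-bla HCT-116 cells, compounds added 5 h after plating and incubated 16 h at 37 C. Cytotoxicity measured in the same wells as intracellular ATP by CellTiter-Glo luminescence after 30 min at room temperature.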

[10] = p53 small molecule agonists, cell-based qHTS assay (AID 1963582; active = well fitted activation curve with a large enough effect in the signal ratio in the repeat runs, not every such curve was filed as active; the % refers to the signal ratio)
Outline: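 p53RE-bla reporter cells, compounds added in DMSO after 5 h plating, incubated 16 h at 37 C. Beta-lactamase read via 2 h room-temperature LiveBLAzer B/G FRET substrate, fluorescence intensity.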

[11] = cAMP Responsive Elements (CRE) small molecule agonists, cell-based qHTS assay (AID 1963590)
Outline: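 CRE-bla HEK 293T cells, 2,000/well in DMEM with 10% dialyzed FBS and 25 mM HEPES, pre-incubated 18 h at 37 C, then exposed to compound 3 h at 37 C. Beta-lactamase reporter read with LiveBLAzer B/G FRET substrate after 2 h at room temperature.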

[12] = cAMP Responsive Elements (CRE) small molecule antagonists, cell-based qHTS assay (AID 1963591; active = well fitted inhibition curve with a large enough effect in the signal ratio in the repeat runs, not every such curve was filed as active; the % refers to the signal ratio)
Outline: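 CRE-bla HEK293T cells plated 18 h, then given compound plus NKH477 at 0.25 uM final for 3 h at 37C. Beta-lactamase reporter read with LiveBLAzer B/G FRET substrate after 2 h at room temperature.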

[13] = molecular target: D(2) dopamine receptor (Homo sapiens) (UniProt P14416); assay: Dopamine D2 receptor (DRD2) small molecule antagonists, cell-based qHTS assay (AID 1963595; active = well fitted inhibition curve with a large enough effect in the signal ratio in the repeat runs, with a control signal flat; the % refers to the signal ratio)
Outline: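 HTRF cAMP read-out at 665 and 620 nm emission (340 nm excitation). Antagonist mode: compounds were tested against 12 nM quinpirole in DRD2-HEK293 cells, with 200 nM NKH477 raising cAMP and 0.1 mM Ro20-1724 blocking its breakdown.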

[14] = molecular target: Beta-2 adrenergic receptor (Homo sapiens) (UniProt P07550); assay: Adrenergic beta2 receptor (ADRB2) small molecule agonists, cell-based qHTS assay (AID 1963593);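 note: CHO cells stably overexpressing human ADRB2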
Outline: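 CHO cells stably over-expressing ADRB2 were plated overnight at 37C, then dosed with compounds plus a stimulation mix containing 100uM IBMX and 25uM Ro-20-1724 for 0.5hr at room temperature. cAMP was measured by HTRF competition, 1hr.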

[15] = molecular target: D(2) dopamine receptor (Homo sapiens) (UniProt P14416); assay: Dopamine D2 receptor (DRD2) small molecule agonists, cell-based qHTS assay (AID 1963594); note: nearly all actives have a fitted effect of over 35% in size
Outline: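 HEK293 cells stably expressing human DRD2, pre-treated with PDE inhibitor Ro20-1724 (0.1 mM final) and compound 10 min at room temperature, then stimulated with NKH477 (200nM […]) for 30 min. cAMP read by HTRF (665/620 nm).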

[16] = molecular target: 5-hydroxytryptamine receptor 2A (Homo sapiens) (UniProt P28223); assay: 5-hydroxytryptamine receptor 2A (HTR2A) small molecule antagonists, cell-based qHTS assay (AID 1963586); note: nearly all actives have a fitted effect of over 45% in size
Outline: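 Antagonist-mode intracellular calcium assay: DOI (4 nM) added after 5 min compound pre-incubation at room temperature to dye-loaded HTR2A-CHO cells. Fluorescence followed for 3 min, sampled every second.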

[17] = molecular target: Muscarinic acetylcholine receptor M1 (Homo sapiens) (UniProt P11229); assay: Cholinergic receptor muscarinic 1 (CHRM1) small molecule antagonists, cell-based qHTS assay (AID 1963588); note: nearly all actives have a fitted effect of over 40% in size
Outline: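 CHRM1-CHO calcium-flux assay, antagonist mode. Cells were seeded 18 h, dye-loaded 1 h at 37 C and given compound for 5 min at RT, then acetylcholine was added at 50nM. FDSS fluorescence was read 3 min; 15 concentrations, three runs.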

[18] = molecular target: Muscarinic acetylcholine receptor M1 (Homo sapiens) (UniProt P11229); assay: Cholinergic receptor muscarinic 1 (CHRM1) small molecule agonists, cell-based qHTS assay (AID 1963589); note: nearly all actives have a fitted effect of over 35% in size
Outline: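 CHO cells stably expressing human CHRM1 were loaded with calcium dye for 1 h at 37 C, then compound was added in agonist mode. Intracellular calcium fluorescence was followed kinetically at 1 s intervals. Fifteen concentrations were tested in three independent runs.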

[19] = molecular target: Beta-2 adrenergic receptor (Homo sapiens) (UniProt P07550); assay: Adrenergic beta2 receptor (ADRB2) small molecule antagonists, cell-based qHTS assay (AID 1963592); note: series mostly up to about 92 µM; nearly all actives have a fitted effect of over 50% in size
Outline: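 Cells (CHO, stable ADRB2 overexpression) incubated 18-20hr at 37C; compounds added from DMSO; agonist mix (1nM isoproterenol, 100uM IBMX, 25uM Ro-20-1724) added; 0.5hr RT; d2-cAMP and anti-cAMP-cryptate added; 1hr RT; 665/615 nm read.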

[20] = molecular target: 5-hydroxytryptamine receptor 2A (Homo sapiens) (UniProt P28223); assay: 5-hydroxytryptamine receptor 2A (HTR2A) small molecule agonists, cell-based qHTS assay (AID 1963587); note: nearly all actives have a fitted effect of over 30% in size
Outline: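 CHO cells stably expressing human HTR2A, plated 18 h, loaded with calcium dye 1 h at 37 C. Agonist mode: compounds added and intracellular calcium fluorescence recorded kinetically for 2 min at 1 sec intervals.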

Measured: Potency

Sequence of KiSS-1 receptor (Homo sapiens) (Q969F8 whole entry, looked up): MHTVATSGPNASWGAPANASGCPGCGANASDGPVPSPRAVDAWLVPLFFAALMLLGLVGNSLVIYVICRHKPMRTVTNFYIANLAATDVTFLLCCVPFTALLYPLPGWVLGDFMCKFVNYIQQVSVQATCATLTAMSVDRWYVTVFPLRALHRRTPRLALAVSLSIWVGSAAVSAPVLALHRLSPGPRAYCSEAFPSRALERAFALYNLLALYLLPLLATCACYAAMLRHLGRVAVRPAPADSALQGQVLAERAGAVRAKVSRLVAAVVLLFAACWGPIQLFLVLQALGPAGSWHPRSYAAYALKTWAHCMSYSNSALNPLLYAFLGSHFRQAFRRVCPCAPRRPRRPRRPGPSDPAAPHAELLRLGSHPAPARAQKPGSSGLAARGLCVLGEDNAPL
Sequence of Beta-2 adrenergic receptor (Homo sapiens) (P07550 whole entry, looked up): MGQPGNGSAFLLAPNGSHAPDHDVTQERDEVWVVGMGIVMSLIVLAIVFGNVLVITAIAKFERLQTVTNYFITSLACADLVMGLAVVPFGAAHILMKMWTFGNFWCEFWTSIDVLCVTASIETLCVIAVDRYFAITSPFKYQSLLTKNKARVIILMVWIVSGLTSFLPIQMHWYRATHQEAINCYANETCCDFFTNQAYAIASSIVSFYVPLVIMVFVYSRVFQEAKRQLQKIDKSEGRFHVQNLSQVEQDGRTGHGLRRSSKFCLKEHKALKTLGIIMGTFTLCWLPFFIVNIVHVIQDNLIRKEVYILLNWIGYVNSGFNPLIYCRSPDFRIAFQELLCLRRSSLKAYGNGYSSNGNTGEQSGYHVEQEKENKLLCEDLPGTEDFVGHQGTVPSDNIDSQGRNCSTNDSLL
Sequence of 5-hydroxytryptamine receptor 2A (Homo sapiens) (P28223 whole entry, looked up): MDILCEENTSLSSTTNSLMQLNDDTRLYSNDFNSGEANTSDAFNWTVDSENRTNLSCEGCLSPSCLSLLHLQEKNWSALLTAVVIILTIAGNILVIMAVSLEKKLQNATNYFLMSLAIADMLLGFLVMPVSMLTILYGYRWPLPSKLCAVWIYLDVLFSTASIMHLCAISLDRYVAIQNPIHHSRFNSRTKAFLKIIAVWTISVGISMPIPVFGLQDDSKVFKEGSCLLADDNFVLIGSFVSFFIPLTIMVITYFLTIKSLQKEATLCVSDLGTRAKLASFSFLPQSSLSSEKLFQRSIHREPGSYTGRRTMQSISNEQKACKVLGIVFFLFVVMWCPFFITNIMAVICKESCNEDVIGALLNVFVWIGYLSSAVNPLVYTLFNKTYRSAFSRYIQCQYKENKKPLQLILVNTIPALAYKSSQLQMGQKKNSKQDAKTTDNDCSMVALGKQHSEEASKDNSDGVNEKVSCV
Sequence of Muscarinic acetylcholine receptor M1 (Homo sapiens) (P11229 whole entry, looked up): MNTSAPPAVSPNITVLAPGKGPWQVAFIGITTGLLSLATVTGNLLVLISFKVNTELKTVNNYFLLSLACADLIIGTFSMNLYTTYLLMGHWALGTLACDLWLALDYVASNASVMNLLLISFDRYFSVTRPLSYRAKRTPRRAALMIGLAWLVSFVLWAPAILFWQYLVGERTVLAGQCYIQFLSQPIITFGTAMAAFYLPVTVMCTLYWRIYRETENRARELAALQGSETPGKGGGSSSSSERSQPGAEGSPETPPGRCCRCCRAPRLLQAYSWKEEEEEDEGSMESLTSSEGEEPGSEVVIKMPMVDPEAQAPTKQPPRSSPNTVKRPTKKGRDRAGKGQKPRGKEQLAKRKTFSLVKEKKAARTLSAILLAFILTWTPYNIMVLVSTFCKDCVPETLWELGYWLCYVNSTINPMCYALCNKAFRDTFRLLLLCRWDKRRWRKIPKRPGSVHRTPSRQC
Sequence of D(2) dopamine receptor (Homo sapiens) (P14416 whole entry, looked up): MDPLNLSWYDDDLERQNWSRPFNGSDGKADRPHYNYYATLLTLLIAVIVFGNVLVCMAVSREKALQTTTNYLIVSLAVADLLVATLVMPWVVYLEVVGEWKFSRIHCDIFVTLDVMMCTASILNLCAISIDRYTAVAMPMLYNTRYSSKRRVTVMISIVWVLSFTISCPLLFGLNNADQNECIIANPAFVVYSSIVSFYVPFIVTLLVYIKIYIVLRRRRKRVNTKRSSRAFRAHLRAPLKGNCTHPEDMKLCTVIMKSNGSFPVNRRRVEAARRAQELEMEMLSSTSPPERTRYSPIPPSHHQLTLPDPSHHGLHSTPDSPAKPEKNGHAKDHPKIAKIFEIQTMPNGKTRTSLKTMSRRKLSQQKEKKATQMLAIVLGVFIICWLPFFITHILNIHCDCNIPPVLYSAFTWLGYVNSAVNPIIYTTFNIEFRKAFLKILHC
Sequence of Gonadotropin-releasing hormone receptor (Homo sapiens) (P30968 whole entry, looked up): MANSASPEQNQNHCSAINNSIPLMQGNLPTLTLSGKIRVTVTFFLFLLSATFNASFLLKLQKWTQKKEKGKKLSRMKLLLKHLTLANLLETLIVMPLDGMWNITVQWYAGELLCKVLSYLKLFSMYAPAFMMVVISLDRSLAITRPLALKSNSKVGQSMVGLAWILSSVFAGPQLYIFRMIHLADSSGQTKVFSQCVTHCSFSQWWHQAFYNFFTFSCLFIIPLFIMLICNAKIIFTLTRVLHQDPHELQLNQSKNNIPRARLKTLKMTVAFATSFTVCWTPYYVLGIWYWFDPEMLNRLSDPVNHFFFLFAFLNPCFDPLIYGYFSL

CC(C)(C)NCC(O)COc1cccc2c1C[C@H](O)[C@H](O)C2 (some centres not stated)
not listed: [14] | [15] | [16] | [17] | [18] | [19] | [20]
inactive: all other assays above

CCOC(=O)OC(C)OC1=C(C(=O)Nc2ccccn2)N(C)S(=O)(=O)c2ccccc21 (configuration not stated)
not listed: [11] | [16] | [17] | [18] | [19] | [20]
inactive: all other assays above

Cc1ccc2ccccc2n1
not listed: [10] | [12] | [20]
inactive: all other assays above

CCOc1cccc(N)c1
not listed: [10] | [14]
inactive: all other assays above

CCCCCCCCCOC(=O)c1ccccc1C(=O)OCCCCCCCCC
not listed: [10] | [14]
inactive: all other assays above

CN(C)C(=O)CNC(=O)Cc1ccccc1
not listed: [16] | [17]
inactive: all other assays above

NC(=O)c1cn(Cc2c(F)cccc2F)nn1
not listed: [16]
inactive: all other assays above
